# Results reported in the supplement of paper PMC10037445.
# Whole data set: some 2,900 compounds, median “NF-kB SEAP reporter activity, fold change vs agonist alone” near 0.99, cut for the highest 2% near 2.6. This excerpt belongs to a sample that is enriched for the highest values.
# Tests used:
# RAW-Dual [1] = assay: NF-kB SEAP reporter activity, fold change vs agonist alone; higher = enhanced NF-kB activity
# Procedure, shortened: (§1)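 Supernatant from RAW-Dual macrophages was read after 20 hours for IRF by QuantiLuc luminescence and for NF-κB by QuantiBlue absorbance at 620 nm. The cells (50,000 cells/well in DMEM, 384-well plates, 37 °C, 5% CO2) had received 50 nL of library stock by pin tool and, 1 h later, a PRR agonist. Reporter activity is expressed relative to agonist-alone wells as fold change, and wells were flagged cytotoxic if IncuCyte confluency was under 70% of agonist controls in both mask sets.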
# RAW-Dual [2] = assay: NF-kB SEAP reporter activity, fold change vs agonist alone; cytotoxicity flag (confluency mask): not cytotoxic; higher = enhanced NF-kB activity
# Procedure, shortened: as §1
# RAW-Dual [3] = assay: NF-kB SEAP reporter activity, fold change vs agonist alone; cytotoxicity flag (confluency mask): cytotoxic (confluency <70% of control); higher = enhanced NF-kB activity
# Procedure, shortened: as §1
# [4] = library stock concentration (final ~1000-fold dilution): 10 mM, cytotoxicity flag (confluency mask): not cytotoxic, agonist: Imiquimod (TLR7) […]
# [5] = library stock concentration (final ~1000-fold dilution): 10 mM, cytotoxicity flag (confluency mask): not cytotoxic, agonist: MPLA (TLR4) […]
# [6] = agonist: ODN 1826 (TLR9) 0.5 ug/mL
# [7] = agonist: Pam2CSK4 (TLR2/6) 0.1 ug/mL
# [8] = agonist: Pam3CSK4 (TLR2/1) 0.1 ug/mL
# [9] = library stock concentration (final ~1000-fold dilution): 10 mM water, cytotoxicity flag (confluency mask): not cytotoxic, agonist: Imiquimod (TLR7) […]
# [10] = library stock concentration (final ~1000-fold dilution): 10 mM water, cytotoxicity flag (confluency mask): not cytotoxic, agonist: MPLA (TLR4) […]
smiles,measurement,setting,value
Cc1cc(Nc2nc(NC(C)c3ccc(F)cc3)c(C#N)cc2F)n[nH]1 (configuration not stated),NF-kB SEAP reporter activity,RAW-Dual [1]; [4],1
same,NF-kB SEAP reporter activity,RAW-Dual [1]; [5],0.984
Cc1cc(Nc2cc(Cl)nc(Oc3ccc([N+](=O)[O-])cc3)n2)n[nH]1 (library stock concentration (final ~1000-fold dilution): 10 mM),NF-kB SEAP reporter activity,RAW-Dual [2]; agonist: LPS (TLR4) 0.1 ug/mL,3.28
same,NF-kB SEAP reporter activity,RAW-Dual [2]; [6],2.32
same,NF-kB SEAP reporter activity,RAW-Dual [2]; [7],1.82
same,NF-kB SEAP reporter activity,RAW-Dual [2]; [8],2.92
Cc1cc(Nc2cc(Cl)nc(Oc3ccc([N+](=O)[O-])cc3)n2)n[nH]1,NF-kB SEAP reporter activity,RAW-Dual [1]; [4],1.24
same,NF-kB SEAP reporter activity,RAW-Dual [1]; [5],2.16
Cc1cc(Nc2nc(NC(C)c3ccc(F)cc3)c(C#N)cc2F)n[nH]1 (configuration not stated) (library stock concentration (final ~1000-fold dilution): 10 mM),NF-kB SEAP reporter activity,RAW-Dual [2]; agonist: LPS (TLR4) 0.1 ug/mL,1.87
same,NF-kB SEAP reporter activity,RAW-Dual [2]; [6],0.965
same,NF-kB SEAP reporter activity,RAW-Dual [2]; [7],1.44
same,NF-kB SEAP reporter activity,RAW-Dual [2]; [8],0.993
O=C(O)[C@H](O)Cc1ccc(O)c(O)c1 (library stock concentration (final ~1000-fold dilution): 10 mM water),NF-kB SEAP reporter activity,RAW-Dual [2]; agonist: LPS (TLR4) 0.1 ug/mL,1.19
same,NF-kB SEAP reporter activity,RAW-Dual [2]; [6],1.22
same,NF-kB SEAP reporter activity,RAW-Dual [2]; [7],1.1
same,NF-kB SEAP reporter activity,RAW-Dual [2]; [8],1
O=C(O)[C@H](O)Cc1ccc(O)c(O)c1,NF-kB SEAP reporter activity,RAW-Dual [1]; [9],0.919
same,NF-kB SEAP reporter activity,RAW-Dual [1]; [10],1.04
COc1nc2ccc(Br)cc2cc1C(c1ccccc1)C(O)(CCN(C)C)c1cccc2ccccc12 (configuration not stated),NF-kB SEAP reporter activity,RAW-Dual [1]; [4],0.771
same,NF-kB SEAP reporter activity,RAW-Dual [1]; [5],0.783
COc1nc2ccc(Br)cc2cc1C(c1ccccc1)C(O)(CCN(C)C)c1cccc2ccccc12 (configuration not stated) (library stock concentration (final ~1000-fold dilution): 10 mM),NF-kB SEAP reporter activity,RAW-Dual [2]; agonist: LPS (TLR4) 0.1 ug/mL,0.761
same,NF-kB SEAP reporter activity,RAW-Dual [2]; [6],0.86
same,NF-kB SEAP reporter activity,RAW-Dual [2]; [7],0.78
same,NF-kB SEAP reporter activity,RAW-Dual [2]; [8],0.531
NCC1OC(OC2C(CO)OC(OC3C(O)C(N)CC(N)C3OC3OC(CO)C(O)C(O)C3N)C2O)C(N)C(O)C1O.O=S(=O)(O)O (configuration not stated),NF-kB SEAP reporter activity,RAW-Dual [1]; [9],0.946
same,NF-kB SEAP reporter activity,RAW-Dual [1]; [10],1.03
NCC1OC(OC2C(CO)OC(OC3C(O)C(N)CC(N)C3OC3OC(CO)C(O)C(O)C3N)C2O)C(N)C(O)C1O.O=S(=O)(O)O (configuration not stated) (library stock concentration (final ~1000-fold dilution): 10 mM water),NF-kB SEAP reporter activity,RAW-Dual [2]; agonist: LPS (TLR4) 0.1 ug/mL,1.05
same,NF-kB SEAP reporter activity,RAW-Dual [2]; [6],1.24
same,NF-kB SEAP reporter activity,RAW-Dual [2]; [7],1.27
same,NF-kB SEAP reporter activity,RAW-Dual [2]; [8],1.03
CC(C)(C)NCC(O)COc1ccccc1C1CCCC1.CC(C)(C)NCC(O)COc1ccccc1C1CCCC1.O=S(=O)(O)O (configuration not stated),NF-kB SEAP reporter activity,RAW-Dual [1]; [4],1.29
same,NF-kB SEAP reporter activity,RAW-Dual [1]; [5],1.32
CC(C)(C)NCC(O)COc1ccccc1C1CCCC1.CC(C)(C)NCC(O)COc1ccccc1C1CCCC1.O=S(=O)(O)O (configuration not stated) (library stock concentration (final ~1000-fold dilution): 10 mM),NF-kB SEAP reporter activity,RAW-Dual [2]; agonist: LPS (TLR4) 0.1 ug/mL,0.844
same,NF-kB SEAP reporter activity,RAW-Dual [2]; [6],1.08
same,NF-kB SEAP reporter activity,RAW-Dual [2]; [7],0.857
same,NF-kB SEAP reporter activity,RAW-Dual [2]; [8],0.842
CN1CCc2c(c3ccccc3n2Cc2ccccc2)C1.CN1CCc2c(c3ccccc3n2Cc2ccccc2)C1.O=S(=O)(O)c1cccc2c(S(=O)(=O)O)cccc12 (library stock concentration (final ~1000-fold dilution): 2 mM),NF-kB SEAP reporter activity,RAW-Dual [2]; agonist: LPS (TLR4) 0.1 ug/mL,1.29
same,NF-kB SEAP reporter activity,RAW-Dual [2]; [6],0.722
same,NF-kB SEAP reporter activity,RAW-Dual [2]; [7],0.952
same,NF-kB SEAP reporter activity,RAW-Dual [2]; [8],0.958
CN1CCc2c(c3ccccc3n2Cc2ccc(C(=O)NO)cc2)C1.Cl (library stock concentration (final ~1000-fold dilution): 10 mM),NF-kB SEAP reporter activity,RAW-Dual [2]; agonist: LPS (TLR4) 0.1 ug/mL,5.1
same,NF-kB SEAP reporter activity,RAW-Dual [2]; [6],1.71
same,NF-kB SEAP reporter activity,RAW-Dual [2]; [7],1.08
same,NF-kB SEAP reporter activity,RAW-Dual [2]; [8],1.59
CN1CCc2c(c3ccccc3n2Cc2ccc(C(=O)NO)cc2)C1 (library stock concentration (final ~1000-fold dilution): 10 mM),NF-kB SEAP reporter activity,RAW-Dual [2]; agonist: LPS (TLR4) 0.1 ug/mL,1.15
same,NF-kB SEAP reporter activity,RAW-Dual [2]; [6],1.21
same,NF-kB SEAP reporter activity,RAW-Dual [2]; [7],0.779
same,NF-kB SEAP reporter activity,RAW-Dual [2]; [8],1.15
CN1CCc2c(c3ccccc3n2Cc2ccccc2)C1.CN1CCc2c(c3ccccc3n2Cc2ccccc2)C1.O=S(=O)(O)c1cccc2c(S(=O)(=O)O)cccc12,NF-kB SEAP reporter activity,"RAW-Dual [1]; library stock concentration (final ~1000-fold dilution): 2 mM, cytotoxicity flag (confluency mask): not cytotoxic, agonist: MPLA (TLR4) […]",1.15
CN1CCc2c(c3ccccc3n2Cc2ccc(C(=O)NO)cc2)C1,NF-kB SEAP reporter activity,RAW-Dual [1]; [4],1
same,NF-kB SEAP reporter activity,RAW-Dual [1]; [5],1.11
CN1CCc2c(c3ccccc3n2Cc2ccc(C(=O)NO)cc2)C1.Cl,NF-kB SEAP reporter activity,RAW-Dual [1]; [4],2.44
same,NF-kB SEAP reporter activity,RAW-Dual [1]; [5],2.55
CC(C)N(CCC(=O)c1ccc2ccccc2c1)Cc1ccccc1.Cl (library stock concentration (final ~1000-fold dilution): 10 mM),NF-kB SEAP reporter activity,RAW-Dual [3]; agonist: LPS (TLR4) 0.1 ug/mL,0.45
same,NF-kB SEAP reporter activity,RAW-Dual [3]; [6],0.518
same,NF-kB SEAP reporter activity,RAW-Dual [3]; [7],0.615
same,NF-kB SEAP reporter activity,RAW-Dual [3]; [8],0.442
CC(C)N(CCC(=O)c1ccc2ccccc2c1)Cc1ccccc1.Cl,NF-kB SEAP reporter activity,"RAW-Dual [1]; library stock concentration (final ~1000-fold dilution): 10 mM, cytotoxicity flag (confluency mask): cytotoxic (confluency <70% of control), agonist: Imiquimod (TLR7) […]",1.07
same,NF-kB SEAP reporter activity,"RAW-Dual [1]; library stock concentration (final ~1000-fold dilution): 10 mM, cytotoxicity flag (confluency mask): cytotoxic (confluency <70% of control), agonist: MPLA (TLR4) […]",0.507
Cc1cc(Nc2ccc(NC(=O)c3ccc(Nc4ccnc5ccccc45)cc3)cc2)nc(N)n1,NF-kB SEAP reporter activity,RAW-Dual [1]; [4],1.31
same,NF-kB SEAP reporter activity,RAW-Dual [1]; [5],2.36
O=C(NCCO)c1cccc(-c2cc(Nc3ccc(OC(F)(F)F)cc3)ncn2)c1,NF-kB SEAP reporter activity,RAW-Dual [1]; [4],1.09
same,NF-kB SEAP reporter activity,RAW-Dual [1]; [5],1.23
Cc1cc(Nc2ccc(NC(=O)c3ccc(Nc4ccnc5ccccc45)cc3)cc2)nc(N)n1 (library stock concentration (final ~1000-fold dilution): 10 mM),NF-kB SEAP reporter activity,RAW-Dual [2]; agonist: LPS (TLR4) 0.1 ug/mL,2.34
same,NF-kB SEAP reporter activity,RAW-Dual [2]; [6],0.228
same,NF-kB SEAP reporter activity,RAW-Dual [2]; [7],0.856
same,NF-kB SEAP reporter activity,RAW-Dual [2]; [8],1.34
O=C(Nc1ccc(OC(F)(F)F)cc1)c1sccc1NCc1ccnc2ccccc12 (library stock concentration (final ~1000-fold dilution): 10 mM),NF-kB SEAP reporter activity,RAW-Dual [2]; agonist: LPS (TLR4) 0.1 ug/mL,2.86
same,NF-kB SEAP reporter activity,RAW-Dual [2]; [6],1.18
same,NF-kB SEAP reporter activity,RAW-Dual [2]; [7],0.672
same,NF-kB SEAP reporter activity,RAW-Dual [2]; [8],1.07
O=C(Nc1ccc(OC(F)(F)F)cc1)c1sccc1NCc1ccnc2ccccc12,NF-kB SEAP reporter activity,RAW-Dual [1]; [4],1.77
same,NF-kB SEAP reporter activity,RAW-Dual [1]; [5],2.25
O=C(NCCO)c1cccc(-c2cc(Nc3ccc(OC(F)(F)F)cc3)ncn2)c1 (library stock concentration (final ~1000-fold dilution): 10 mM),NF-kB SEAP reporter activity,RAW-Dual [2]; agonist: LPS (TLR4) 0.1 ug/mL,1.15
same,NF-kB SEAP reporter activity,RAW-Dual [2]; [6],0.796
same,NF-kB SEAP reporter activity,RAW-Dual [2]; [7],0.96
same,NF-kB SEAP reporter activity,RAW-Dual [2]; [8],1.03
